# Measurements reported in PubChem BioAssay (Tox21).
# Results filed as inconclusive are left out. Active and inactive are the calls of the source. Unless noted, the call rests on the fitted dose curve.
# Assay: qHTS assay to identify small molecule antagonists of the vitamin D receptor (VDR) signaling pathway - cell viability counter screen (AID 743225; active means well fitted cell-killing curve with a large enough effect in the repeat runs; further: nearly all actives have a fitted effect of over 50% in size)
# Conditions: VDR-bla HEK293T viability, CellTiter-Glo luminescence, 16 h; series mostly up to 61 µM
# Method in brief: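 VDR-bla HEK 293T cells, 4 h pre-incubation at 37C, then compound plus 1-alpha,25-dihydroxyvitamin D3 (3 nM final) for 16 h. After the beta-lactamase FRET read, CellTiter-Glo was added to the same wells; luminescence after 30 min at room temperature.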
row,Structure (SMILES),outcome
1,CCNC(=S)NCC,inactive
2,OCc1ccccc1,inactive
3,COc1ccc(CCC(C)=O)cc1,inactive
4,Clc1ccccn1,inactive
5,C[Si]1(C)O[Si](C)(C)O[Si](C)(C)O[Si](C)(C)O1,inactive
6,C=C(C)C(=O)OCC(C)C,inactive
7,O=C(OCC1CCC2OC2C1)C1CCC2OC2C1 (stereo not given),inactive
8,CNC(=S)N(C)C,inactive
9,Brc1ccc(Br)c(Br)c1,inactive
10,COc1ccccc1OCC(O)CO (stereo not given),inactive
11,NC(=S)NNC(N)=S,inactive
12,CC(=O)OCCOC(C)=O,inactive
13,c1ccc2c(c1)Cc1ccccc1-2,inactive
14,CCO[Si](CCC#N)(OCC)OCC,inactive
15,CC(C)OC(=O)COc1ccc(Cl)cc1Cl,inactive
16,C=CC(=O)OCCC(=O)O,inactive
17,CNC(=O)Oc1ccc2c(c1)[C@]1(C)CCN(C)[C@@H]1N2C,inactive
18,CCCCCCCCCCCC(=O)OC,inactive
19,CC(=O)OC1CC(C)OC(C)O1 (stereo not given),inactive
20,CCOCC(=O)O,inactive
21,C=CCCCCCCCCC(=O)O,inactive

# Assay: qHTS assay to identify small molecule agonists of the NFkB signaling pathway (AID 1159509; active means well fitted curve in the direction sought with a large enough effect in the signal ratio in the repeat runs, not every such curve was filed as active; the % refers to the signal ratio)
# Conditions: NFkB-bla ME-180 cells, beta-lactamase FRET ratio, 5 h; series mostly up to 61 µM
# Method in brief: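 ME-180 NFkB-bla, 2,000 cells/well, overnight plating; cpd pinned in DMSO, 5 h 37 C; B/G FRET substrate 1.5 h RT; ex 405, em 460/530 nm.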
row,Structure (SMILES),outcome
1,C=CC[N+](C)(C)CC=C,inactive
2,CC1(C)NC(=O)NC1=O,inactive
3,CN(C)c1ccc(O)c2c1C[C@H]1C[C@H]3[C@H](N(C)C)C(=O)C(C(N)=O)=C(O)[C@@]3(O)C(=O)C1=C2O,inactive
4,O=C(O)/C=C/C(=O)O,inactive
5,C=C(C)CNCC,inactive
6,C=C(C)[C@H]1CC=C(C)C(=O)C1,inactive
7,O=[N+]([O-])c1ccc2nc[nH]c2c1,inactive
8,O=C(O)c1cc2ccccc2cc1O,inactive
9,C[C@]12CCC(=O)C=C1CC[C@@H]1[C@@H]2[C@@H](O)C[C@@]2(C)[C@H]1CC[C@]2(O)C(=O)CO,inactive
10,CCNc1cccc(C)c1,inactive
11,CC(CCl)OP(=O)(OC(C)CCl)OC(C)CCl (stereo not given),inactive
12,O=C(O)c1ccc(S(=O)(=O)N(Cl)Cl)cc1,inactive
13,O=C(O)CCCCCCCCC(=O)O,inactive
14,CC(C)(C)c1cc(Cc2cc(C(C)(C)C)c(O)c(C(C)(C)C)c2)cc(C(C)(C)C)c1O,inactive
15,CCCCCCCO,inactive
16,C[C@]12CC[C@@H]3c4ccc(O)cc4CC[C@H]3[C@@H]1C[C@@H](O)[C@@H]2O,inactive
17,CCNC(=S)NCC,inactive
18,OCc1ccccc1,inactive
19,COc1ccc(CCC(C)=O)cc1,inactive

row,Structure (SMILES),outcome
1,Clc1ccccn1,inactive
2,C[Si]1(C)O[Si](C)(C)O[Si](C)(C)O[Si](C)(C)O1,inactive
3,C=C(C)C(=O)OCC(C)C,inactive
4,O=C(OCC1CCC2OC2C1)C1CCC2OC2C1 (stereo not given),inactive
5,CNC(=S)N(C)C,inactive
6,Brc1ccc(Br)c(Br)c1,inactive
7,COc1ccccc1OCC(O)CO (stereo not given),inactive
8,NC(=S)NNC(N)=S,inactive
9,CC(=O)OCCOC(C)=O,inactive
10,c1ccc2c(c1)Cc1ccccc1-2,inactive
11,CCO[Si](CCC#N)(OCC)OCC,inactive
12,CC(C)OC(=O)COc1ccc(Cl)cc1Cl,inactive
13,C=CC(=O)OCCC(=O)O,inactive
14,CNC(=O)Oc1ccc2c(c1)[C@]1(C)CCN(C)[C@@H]1N2C,inactive
15,CCCCCCCCCCCC(=O)OC,inactive
16,CC(=O)OC1CC(C)OC(C)O1 (stereo not given),inactive
17,CCOCC(=O)O,inactive
18,C=CCCCCCCCCC(=O)O,inactive

# Assay: qHTS assay to identify small molecule agonists of the NFkB signaling pathway - cell viability counter screen (AID 1159515); further: nearly all actives have a fitted effect of over 55% in size
# Conditions: NFkB-bla ME-180 viability, CellTiter-Glo luminescence, 5 h; series mostly up to 61 µM
# Method in brief: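 NFkB-bla ME-180 cells, 2,000/well, plated overnight at 37 C; compound added for 5 hr at 37 C. Viability read in the same wells as the bla reporter, by CellTiter-Glo luminescence after 30 min at room temperature.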
row,Structure (SMILES),outcome
1,C=CC[N+](C)(C)CC=C,inactive
2,CC1(C)NC(=O)NC1=O,inactive
3,CN(C)c1ccc(O)c2c1C[C@H]1C[C@H]3[C@H](N(C)C)C(=O)C(C(N)=O)=C(O)[C@@]3(O)C(=O)C1=C2O,inactive
4,O=C(O)/C=C/C(=O)O,inactive
5,C=C(C)CNCC,inactive
6,C=C(C)[C@H]1CC=C(C)C(=O)C1,inactive
7,O=[N+]([O-])c1ccc2nc[nH]c2c1,inactive
8,O=C(O)c1cc2ccccc2cc1O,inactive
9,C[C@]12CCC(=O)C=C1CC[C@@H]1[C@@H]2[C@@H](O)C[C@@]2(C)[C@H]1CC[C@]2(O)C(=O)CO,inactive
10,CCNc1cccc(C)c1,inactive
11,CC(CCl)OP(=O)(OC(C)CCl)OC(C)CCl (stereo not given),inactive
12,O=C(O)c1ccc(S(=O)(=O)N(Cl)Cl)cc1,inactive
13,O=C(O)CCCCCCCCC(=O)O,inactive
14,CC(C)(C)c1cc(Cc2cc(C(C)(C)C)c(O)c(C(C)(C)C)c2)cc(C(C)(C)C)c1O,inactive
15,CCCCCCCO,inactive
16,C[C@]12CC[C@@H]3c4ccc(O)cc4CC[C@H]3[C@@H]1C[C@@H](O)[C@@H]2O,inactive
17,CCNC(=S)NCC,inactive
18,OCc1ccccc1,inactive
19,COc1ccc(CCC(C)=O)cc1,inactive

row,Structure (SMILES),outcome
1,Clc1ccccn1,inactive
2,C[Si]1(C)O[Si](C)(C)O[Si](C)(C)O[Si](C)(C)O1,inactive
3,C=C(C)C(=O)OCC(C)C,inactive
4,O=C(OCC1CCC2OC2C1)C1CCC2OC2C1 (stereo not given),inactive
5,CNC(=S)N(C)C,inactive
6,Brc1ccc(Br)c(Br)c1,inactive
7,COc1ccccc1OCC(O)CO (stereo not given),inactive
8,NC(=S)NNC(N)=S,inactive
9,CC(=O)OCCOC(C)=O,inactive
10,c1ccc2c(c1)Cc1ccccc1-2,inactive
11,CCO[Si](CCC#N)(OCC)OCC,inactive
12,CC(C)OC(=O)COc1ccc(Cl)cc1Cl,inactive
13,C=CC(=O)OCCC(=O)O,inactive
14,CNC(=O)Oc1ccc2c(c1)[C@]1(C)CCN(C)[C@@H]1N2C,inactive
15,CCCCCCCCCCCC(=O)OC,inactive
16,CC(=O)OC1CC(C)OC(C)O1 (stereo not given),inactive
17,CCOCC(=O)O,inactive
18,C=CCCCCCCCCC(=O)O,inactive
